{
  "source": "the supplement of paper PMC4022240",
  "assay_in_all_cases": "peptide microarray binding signal (635 nm), min-max normalized on array (fraction of array maximum); higher = stronger binding",
  "key": {"[1]": {"molecular_target": "T1, HaloTag-ATRX ADD domain (163-292)", "T1 chain": "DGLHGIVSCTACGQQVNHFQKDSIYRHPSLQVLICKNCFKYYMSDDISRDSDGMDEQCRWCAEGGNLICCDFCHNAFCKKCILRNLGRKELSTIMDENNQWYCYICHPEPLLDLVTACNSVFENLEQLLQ", "how_it_was_run": "(§1)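 Within each library, mean intensities of triplicate spots were min-max scaled to give the binding signal. The spots were histone 13-mer peptide–cellulose conjugates on nitrocellulose with a Cy3 tracer, blocked overnight at 4°C. They were then probed for 1 h at 4°C using biotin-labelled HaloTag reader fusions (10 nM to 1 μM) with streptavidin-Alexa Fluor 647 or rabbit histone antibodies (1:10,000 to 1:2,000) with anti-rabbit Alexa 647, and scanned at 635 nm for signal and 532 nm for misprints on an Axon GenePix 4000B.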"}, "[2]": {"molecular_target": "HaloTag-ING2 PHD (mouse Ing2 200-280)", "how_it_was_run": "as §1"}, "[3]": {"molecular_target": "anti-H3K4me3 antibody ab8580", "how_it_was_run": "as §1"}, "[4]": {"molecular_target": "anti-H3K9me3 antibody ab8898", "how_it_was_run": "as §1"}, "[5]": {"settings": "peptide region: H3 5-17, peptide modifications: H3T11ph H3K14me2, binder concentration: 1:2,000 dilution"}, "[6]": {"settings": "peptide region: H3 5-17, peptide modifications: H3T11ph H3K14me2, binder concentration: 1:10,000 dilution"}, "[7]": {"settings": "peptide region: H3 5-17, peptide modifications: H3R8me2s H3T11ph, binder concentration: 1:2,000 dilution"}, "[8]": {"settings": "peptide region: H3 5-17, peptide modifications: H3R8me2s H3T11ph, binder concentration: 1:10,000 dilution"}, "[9]": {"settings": "peptide region: H3 5-17, peptide modifications: H3S10ph H3K14ac, binder concentration: 1:2,000 dilution"}, "[10]": {"settings": "peptide region: H3 5-17, peptide modifications: H3S10ph H3K14ac, binder concentration: 1:10,000 dilution"}, "[11]": {"settings": "peptide region: H3 11-23, peptide modifications: H3K14ac H3K18ac, binder concentration: 1:2,000 dilution"}, "[12]": {"settings": "peptide region: H3 11-23, peptide modifications: H3K14ac H3K18ac, binder concentration: 1:10,000 dilution"}, "[13]": {"settings": "peptide region: H3 5-17, peptide modifications: H3T11ph H3K14me3, binder concentration: 1:2,000 dilution"}, "[14]": {"settings": "peptide region: H3 5-17, peptide modifications: H3T11ph H3K14me3, binder concentration: 1:10,000 dilution"}},
  "note": "± gives the standard deviation.",
  "data": [
    {"binder": "QTARKSTGGKAPR", "note": "[H3 5-17 Q T A R K S Tph G G Kme2 A P R]", "values": [
      {"measurement": "peptide microarray binding signal", "setting": "[1]; peptide region: H3 5-17, peptide modifications: H3T11ph H3K14me2, binder concentration: 50 nM", "value": "0.00216 ± 8e-05"},
      {"measurement": "peptide microarray binding signal", "setting": "[1]; peptide region: H3 5-17, peptide modifications: H3T11ph H3K14me2, binder concentration: 500 nM", "value": "0.00505 ± 0.00083"},
      {"measurement": "peptide microarray binding signal", "setting": "[2]; peptide region: H3 5-17, peptide modifications: H3T11ph H3K14me2, binder concentration: 10 nM", "value": "0.00239 ± 0.00024"},
      {"measurement": "peptide microarray binding signal", "setting": "[2]; peptide region: H3 5-17, peptide modifications: H3T11ph H3K14me2, binder concentration: 100 nM", "value": "0.00213 ± 0.00021"},
      {"measurement": "peptide microarray binding signal", "setting": "[3]; [5]", "value": "0.00496 ± 0.0019"},
      {"measurement": "peptide microarray binding signal", "setting": "[3]; [6]", "value": "0.00605 ± 0.0024"},
      {"measurement": "peptide microarray binding signal", "setting": "[4]; [5]", "value": "0.00177 ± 0.00016"},
      {"measurement": "peptide microarray binding signal", "setting": "[4]; [6]", "value": "0.00248 ± 0.00058"}
    ]},
    {"binder": "QTARKSTGGKAPR", "note": "[H3 5-17 Q T A Rme2s K S Tph G G K A P R]", "values": [
      {"measurement": "peptide microarray binding signal", "setting": "[1]; peptide region: H3 5-17, peptide modifications: H3R8me2s H3T11ph, binder concentration: 50 nM", "value": "0.00458 ± 6e-05"},
      {"measurement": "peptide microarray binding signal", "setting": "[1]; peptide region: H3 5-17, peptide modifications: H3R8me2s H3T11ph, binder concentration: 500 nM", "value": "0.0138 ± 0.0057"},
      {"measurement": "peptide microarray binding signal", "setting": "[2]; peptide region: H3 5-17, peptide modifications: H3R8me2s H3T11ph, binder concentration: 10 nM", "value": "0.0277 ± 0.00076"},
      {"measurement": "peptide microarray binding signal", "setting": "[2]; peptide region: H3 5-17, peptide modifications: H3R8me2s H3T11ph, binder concentration: 100 nM", "value": "0.0321 ± 0.004"},
      {"measurement": "peptide microarray binding signal", "setting": "[3]; [7]", "value": "0.0081 ± 0.0027"},
      {"measurement": "peptide microarray binding signal", "setting": "[3]; [8]", "value": "0.00474 ± 0.00064"},
      {"measurement": "peptide microarray binding signal", "setting": "[4]; [7]", "value": "0.00136 ± 0.00012"},
      {"measurement": "peptide microarray binding signal", "setting": "[4]; [8]", "value": "0.001441 ± 1.4e-05"}
    ]},
    {"binder": "QTARKSTGGKAPR", "note": "[H3 5-17 Q T A R K Sph T G G Kac A P R]", "values": [
      {"measurement": "peptide microarray binding signal", "setting": "[1]; peptide region: H3 5-17, peptide modifications: H3S10ph H3K14ac, binder concentration: 50 nM", "value": "0.0047 ± 0.00015"},
      {"measurement": "peptide microarray binding signal", "setting": "[1]; peptide region: H3 5-17, peptide modifications: H3S10ph H3K14ac, binder concentration: 500 nM", "value": "0.0165 ± 0.0018"},
      {"measurement": "peptide microarray binding signal", "setting": "[2]; peptide region: H3 5-17, peptide modifications: H3S10ph H3K14ac, binder concentration: 10 nM", "value": "0.0122 ± 0.0017"},
      {"measurement": "peptide microarray binding signal", "setting": "[2]; peptide region: H3 5-17, peptide modifications: H3S10ph H3K14ac, binder concentration: 100 nM", "value": "0.0326 ± 0.0032"},
      {"measurement": "peptide microarray binding signal", "setting": "[3]; [9]", "value": "0.00136 ± 0.00015"},
      {"measurement": "peptide microarray binding signal", "setting": "[3]; [10]", "value": "0.0012 ± 3.2e-05"},
      {"measurement": "peptide microarray binding signal", "setting": "[4]; [9]", "value": "0.00435 ± 0.00042"},
      {"measurement": "peptide microarray binding signal", "setting": "[4]; [10]", "value": "0.00213 ± 7.1e-05"}
    ]},
    {"binder": "TGGKAPRKQLATK", "note": "[H3 11-23 T G G Kac A P R Kac Q L A T K]", "values": [
      {"measurement": "peptide microarray binding signal", "setting": "[1]; peptide region: H3 11-23, peptide modifications: H3K14ac H3K18ac, binder concentration: 50 nM", "value": "0.00511 ± 0.00036"},
      {"measurement": "peptide microarray binding signal", "setting": "[1]; peptide region: H3 11-23, peptide modifications: H3K14ac H3K18ac, binder concentration: 500 nM", "value": "0.013 ± 0.00068"},
      {"measurement": "peptide microarray binding signal", "setting": "[2]; peptide region: H3 11-23, peptide modifications: H3K14ac H3K18ac, binder concentration: 10 nM", "value": "0.00913 ± 0.0004"},
      {"measurement": "peptide microarray binding signal", "setting": "[2]; peptide region: H3 11-23, peptide modifications: H3K14ac H3K18ac, binder concentration: 100 nM", "value": "0.0128 ± 0.00072"},
      {"measurement": "peptide microarray binding signal", "setting": "[3]; [11]", "value": "0.00445 ± 0.00038"},
      {"measurement": "peptide microarray binding signal", "setting": "[3]; [12]", "value": "0.00896 ± 0.0029"},
      {"measurement": "peptide microarray binding signal", "setting": "[4]; [11]", "value": "0.00139 ± 6.5e-05"},
      {"measurement": "peptide microarray binding signal", "setting": "[4]; [12]", "value": "0.00115 ± 2e-05"}
    ]},
    {"binder": "QTARKSTGGKAPR", "note": "[H3 5-17 Q T A R K S Tph G G Kme3 A P R]", "values": [
      {"measurement": "peptide microarray binding signal", "setting": "[1]; peptide region: H3 5-17, peptide modifications: H3T11ph H3K14me3, binder concentration: 50 nM", "value": "0.00257 ± 7.4e-05"},
      {"measurement": "peptide microarray binding signal", "setting": "[1]; peptide region: H3 5-17, peptide modifications: H3T11ph H3K14me3, binder concentration: 500 nM", "value": "0.00829 ± 0.00052"},
      {"measurement": "peptide microarray binding signal", "setting": "[2]; peptide region: H3 5-17, peptide modifications: H3T11ph H3K14me3, binder concentration: 10 nM", "value": "0.00418 ± 0.00034"},
      {"measurement": "peptide microarray binding signal", "setting": "[2]; peptide region: H3 5-17, peptide modifications: H3T11ph H3K14me3, binder concentration: 100 nM", "value": "0.00857 ± 0.0014"},
      {"measurement": "peptide microarray binding signal", "setting": "[3]; [13]", "value": "0.00848 ± 0.002"},
      {"measurement": "peptide microarray binding signal", "setting": "[3]; [14]", "value": "0.00582 ± 0.0016"},
      {"measurement": "peptide microarray binding signal", "setting": "[4]; [13]", "value": "0.0639 ± 0.0075"},
      {"measurement": "peptide microarray binding signal", "setting": "[4]; [14]", "value": "0.0181 ± 0.0023"}
    ]}
  ]
}
